Reference: the supplement of paper PMC6555819

What was measured:
Test in all cases: PBM binding z-score (relative to random genomic background probes); higher = stronger binding; sequences stand for … in GC…GCGATTGACAGCGTAGAATGAAGG
[1] = system: FXR:RXRa (NR concentration 270 nM, RXRa partner concentration 90 nM)
Method in brief: (§1)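 Scanned fluorescence from custom Agilent 4×180K protein-binding microarrays was regression-normalized. Binding z-scores use random background probes as reference. Ligand-free nuclear receptor dimers were incubated on the arrays for 1 h and detected with antibodies against each partner (one per run).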

[2] = system: LXRa:RXRa (NR concentration 270 nM, RXRa partner concentration 90 nM)
Method in brief: as §1

[3] = system: LXRa homodimer (NR concentration 270 nM)
Method in brief: as §1

[4] = system: LXRb:RXRa (NR concentration 270 nM, RXRa partner concentration 90 nM)
Method in brief: as §1

[5] = system: LXRb homodimer (NR concentration 270 nM)
Method in brief: as §1

[6] = system: PPARa:RXRa (NR concentration 270 nM, RXRa partner concentration 90 nM)
Method in brief: as §1

[7] = system: PPARg:RXRa (NR concentration 180 nM, RXRa partner concentration 90 nM)
Method in brief: as §1

[8] = system: PPARg:RXRa 270nM:90nM, anti-RXR (NR concentration 270 nM, RXRa partner concentration 90 nM)
Method in brief: as §1

[9] = system: PPARg:RXRa 30nM:10nM, anti-RXR (NR concentration 30 nM, RXRa partner concentration 10 nM)
Method in brief: as §1

[10] = system: PPARg:RXRa 90nM:30nM, anti-RXR (NR concentration 90 nM, RXRa partner concentration 30 nM)
Method in brief: as §1

Sequence	PBM binding z-score [1]	PBM binding z-score [2]	PBM binding z-score [3]	PBM binding z-score [4]	PBM binding z-score [5]	PBM binding z-score [6]	PBM binding z-score [7]	PBM binding z-score [8]	PBM binding z-score [9]	PBM binding z-score [10]
CGTCAAAGTTCACGGTAACGTAACAGAAAGCAGC	7.1	6.15	2.53	4.09	0.842	5.42	6.18	6.59	3.33	5.36
GCTAGTTGGTCAGTAAAAGGTAACACACCGGTCG	0.0852	0.248	0.0445	0.107	-0.224	0.694	0.783	0.945	0.0648	0.29
TATAGTTGGTCACGGAGGTCACACACGACGGGTA	3.47	3.92	3.29	3.47	1.25	4.09	4.49	3.8	1.92	3.19
AGAACGAGGGCACGCTGGGTTGATAGCAGAGTAG	1.04	0.969	-0.399	0.12	-0.802	2.11	2.01	1.91	0.228	1.15
ACCATTAGTTGACTTAGGGCAACCGATACGACGC	0.502	0.629	0.679	0.464	0.693	0.273	1.06	0.133	0.182	0.582
CCTTACGGGTAACTGACAGGTTATAGCATTTGGA	0.183	0.937	9.84e-05	0.454	-0.428	0.56	0.319	0.0456	-0.0329	-0.0443
CCTCCAAGGTCAAGGTCAGTGAAAGAGACTCGAA	7.8	5.56	1.22	4.56	0.877	5.99	6.15	6.06	2.76	4.75
CCTTACGGGTCACTCGAGGTTATAGCATCGGAGT	5.2	7.76	3.19	5.72	-0.178	5.01	4.03	4.33	1.41	3.01
CCTAGTTGGTCAACGTCACACACGCTATAGGTAC	0.458	0.525	0.431	0.877	0.581	0.58	1.25	0.719	0.299	0.407
GCATATAGGTTATACAAGGTGAAAGTCCGATTGT	2.85	6.15	1.21	3.08	0.203	2.94	2.19	2.63	0.843	1.98
CCTCGGAGGACAACAAGAGGTCAGAGCTGCCAGA	2.12	3.5	3.68	2.35	-0.358	2.82	1.01	1.62	-0.0713	0.904
CCTTATGGGTCACTGACAGGTTATAGCATTTGGA	3.95	3.45	0.192	2.96	-0.062	4.93	5.81	5.11	2.32	4.08
CCGAGCAGGTTATGGGGCATTCAGGCAACGGTGA	0.101	0.177	-0.511	0.325	-0.148	1.45	0.617	1.24	-0.414	0.762
TCTAGTTGGTCAAAGGTTACACACTCGAAATGCG	2.63	3.13	1.38	3.04	0.929	5.08	9.84	8.86	8.99	9.47
CCGACTGGGGCAGAAAGGTTACCATTCCATCCGG	0.282	0.271	-0.165	0.84	-1.08	1.93	1.48	2.66	0.414	2.13
CCGACTGGAGCATAAGGTTACCATAAGCCAGCCC	0.0844	1.93	0.131	0.754	-0.551	0.887	0.85	1.49	-0.133	0.657
TCTAGCAGGCCAGAGCGTCACTCAAGAGGTACGG	-0.546	-0.726	-0.841	-1.08	-1.75	-0.0685	0.266	0.612	1.11	0.674
TCTTGTAGATCAACAGGAGGCTAAGAAAGATCGA	-0.113	-0.312	-0.481	-0.391	-0.588	-0.00556	-0.179	1.14	2.28	1.35
GATACATGGTCAAGGCCAGAGTACGCGTATTGAT	-0.39	-0.622	-0.276	-0.463	-0.821	-0.215	0.872	0.016	0.162	0.303
ACCGAAAGGTCGAAGGTGAGTATACCCACCCGAA	4.73	3.55	-0.00494	2.87	0.185	4.8	4.39	4.89	1.89	3.85
TCTCGGAGGACACGAAAGGACAGAGCTCGACATC	0.793	0.0695	-0.281	-0.358	-0.815	-0.148	0.542	0.751	1.85	1.34
GATACAGGGTAAAGGCCAGAGTACGCGTATTGAT	0.103	-0.0959	-0.132	0.0218	-0.658	2.46	4.52	5.45	3.7	5.48
